From PubChem
The list is not random: actives were taken first. Their share in the collection is about 6.1%.
HepG2 tox-1 – qHTS for Inhibitors of TGF-b: Cytotox Counterscreen; HepG2 CAGA-GFP viability, ATP luminescence, 18 h; Potency, µM (series often up to 46.1 µM), most hits filed as cytotoxic; actives 0.76% (n = 410,000)
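HepG2 CAGA-GFP cells (1000/well, DMEM with 1% FBS) received compound, then TGF-beta at 500 pg/mL final, and were incubated 18 hours at 37 degrees C. Viability was read by CellTiter-Glo luminescence. Media-only wells were set as complete cell-killing and DMSO as no toxicity.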
RORgamma inh – qHTS for inhibitors of ROR gamma transcriptional activity. Nuclear receptor ROR-gamma (Mus musculus), P51450. Drosophila S2 Gal4-RORgamma UAS-luciferase reporter, 20 h. Potency, µM (top dose mostly 53.6 µM), actives largely listed as inhibitors. actives 5.4% (n = 310,000). AID 2551, 2010; further: nearly all actives have a fitted effect of over 60% in size
Target sequence (P51450 whole entry, looked up, the tested form may be a part): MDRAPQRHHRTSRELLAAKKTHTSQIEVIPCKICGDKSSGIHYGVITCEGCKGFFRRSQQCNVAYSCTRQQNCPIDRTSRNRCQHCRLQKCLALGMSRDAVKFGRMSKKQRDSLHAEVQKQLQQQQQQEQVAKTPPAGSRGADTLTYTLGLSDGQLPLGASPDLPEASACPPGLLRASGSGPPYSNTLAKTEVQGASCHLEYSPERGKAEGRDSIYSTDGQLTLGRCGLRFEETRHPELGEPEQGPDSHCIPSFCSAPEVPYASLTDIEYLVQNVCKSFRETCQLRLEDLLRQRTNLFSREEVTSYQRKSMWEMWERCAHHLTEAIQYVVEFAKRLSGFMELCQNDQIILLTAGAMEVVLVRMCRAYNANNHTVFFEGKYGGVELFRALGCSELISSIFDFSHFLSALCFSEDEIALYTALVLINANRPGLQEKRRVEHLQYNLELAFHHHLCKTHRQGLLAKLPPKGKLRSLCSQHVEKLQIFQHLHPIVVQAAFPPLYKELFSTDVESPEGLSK
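In this cell-based reporter format, copper sulfate (700 uM final) drives Gal4–ROR gamma fusion expression from a metallothionein promoter in Drosophila Schneider cells; compounds preincubated 1 hr, reporter read after 20 hr at ambient temperature.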
S2 tox – Viability Counterscreen for Primary qHTS for Inhibitors of ATXN expression; AID 651635, 2014; actives 0.49% (n = 400,000); Potency, µM (titrated, usually from 56.7 µM), usual class: cytotoxic; S2 cells (HEK-293 line with an ATXN2-luciferase reporter) viability, CellTiter-Fluor protease fluorescence, 24 h; further: nearly all actives have a fitted effect of over 40% in size
VP16 counter – VP16 counterscreen qHTS for inhibitors of ROR gamma transcriptional activity; actives 3.5% (n = 310,000); Potency, µM (top dose mostly 53.6 µM), hits mostly inhibitors; Drosophila S2 Gal4-VP16 UAS-luciferase, luminescence, 20 h;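 further: Gal4-VP16 expression switched on by copper sulfate through the metallothionein promoter; nearly all actives have a fitted effect of over 50% in size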
ATXN2 expr inh – Primary qHTS for Inhibitors of ATXN expression. HEK-293 ATXN2-luciferase reporter, luminescence, 24 h. Potency, µM (top dose mostly 57 µM), usual class: inhibitors. actives 0.72% (n = 360,000); further: nearly all actives have a fitted effect of over 55% in size
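ATXN2-luciferase reporter cells (luciferase flanked by upstream and downstream ATXN2 gene portions) were treated 24 h at 37 °C with compounds at up to 57 uM. SteadyGlo luminescence gave expression; GF-AFC fluorescence gave viability.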
TGFb SMAD3 inh – qHTS for Inhibitors of TGF-b. HepG2 CAGA-GFP TGF-b/SMAD3 reporter, GFP fluorescence, 18 h; TGF-beta stimulated, 500 pg/mL final. Potency, µM (titrated, usually from 46.1 µM), usual class: inhibitors. actives 1.2% (n = 410,000). AID 588855, 2011; further: nearly all actives have a fitted effect of over 65% in size
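Using HEPG2 CAGA-GFP reporter cells at 1000 cells/well, we pinned test compounds, stimulated with recombinant TGF-beta (500 pg/mL final) and measured total well GFP after 18 h.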
TGFb CAGA inh – qHTS for Inhibitors of TGF-b: Confirmation of Cherry Picks; shares compounds with TGFb SMAD3 inh; HepG2 CAGA-GFP TGF-b reporter, GFP fluorescence, 18 h; cells stimulated with TGF-beta, 500 pg/mL; Potency, µM (highest dose often 46.1 µM), usual class: inhibitors; actives 63% (n = 1,600); further: nearly all actives have a fitted effect of over 65% in size
HepG2 tox-2 – qHTS for Inhibitors of TGF-b: Cytotox Counterscreen for Cherry Picks; HepG2 CAGA-GFP viability, ATP luminescence, 18 h; cells stimulated with TGF-beta, 500 pg/mL; actives 27% (n = 1,600); Potency, µM (titrated, usually from 46.1 µM), most hits filed as inhibitors; shares compounds with TGFb SMAD3 inh; further: nearly all actives have a fitted effect of over 70% in size
TGFb CCL64 inh – qHTS for Inhibitors of TGF-b: CCL64 Cells Orthogonal Assay for Cherry Picks; shares compounds with TGFb SMAD3 inh; CCL64 CAGA-GFP reporter, TGF-b stimulated, GFP fluorescence, 18 h; Potency, µM (highest dose often 46.1 µM), hits mostly inhibitors; actives 41% (n = 1,600); further: nearly all actives have a fitted effect of over 65% in size
TGFb COP inh – qHTS for Inhibitors of TGF-b: Hit Validation in HepG2 Cells using COP promoter. shares compounds with TGFb SMAD3 inh. HepG2 COP-GFP TGF-b reporter, GFP fluorescence, 18 h; cells stimulated by added recombinant TGF-beta. Potency, µM (highest dose often 46.1 µM), hits mostly inhibitors. actives 3% (n = 1,600). AID 720537, 2013; further: nearly all actives have a fitted effect of over 70% in size
Hits are given with their value; [ ] = dose if it differs, or a comment. The call rests on the fitted dose curve; in most records, active means well fitted curve in the direction sought with a large enough effect; inconclusive means small, poorly fitted or top-dose-only effect, or another doubt; inactive means no such curve, though single readings can be large; an effect the other way counts as inactive or inconclusive.

COc1ccc(Cc2c(-c3cccc(Cl)c3)nc3ccc(Br)cn23)c(C)c1 was read as HepG2 tox-1 inactive, S2 tox inconclusive, ATXN2 expr inh inactive and TGFb SMAD3 inh inconclusive.
For COc1cc2c(c(OC)c1OC)-c1ccc(OC)c(=O)cc1C(NC(=O)c1ccccc1)CC2 (stereo not given) the results were HepG2 tox-1 inactive, S2 tox inactive, ATXN2 expr inh inactive, TGFb SMAD3 inh inconclusive, TGFb CAGA inh inconclusive, HepG2 tox-2 inactive, TGFb CCL64 inh inconclusive and TGFb COP inh inconclusive.
`O=C(Nc1ccc(Cl)cc1)/C(=C/c1cccc(O)c1)c1nc2ccccc2s1` gave HepG2 tox-1 inactive, RORgamma inh 11µM, VP16 counter 20µM, ATXN2 expr inh 8.9µM, TGFb SMAD3 inh 2.8µM, TGFb CAGA inh 8.2µM, HepG2 tox-2 13µM, TGFb CCL64 inh 4.1µM and TGFb COP inh inactive.
COc1cc2c(c(Br)c1N)-c1cc(Br)c(N)cc1C2=O was read as HepG2 tox-1 inactive, S2 tox inactive, TGFb SMAD3 inh inconclusive, TGFb CAGA inh 0.581µM, HepG2 tox-2 0.581µM, TGFb CCL64 inh inactive and TGFb COP inh inactive.
`C/C(=N\NC(=O)C1COc2ccccc2O1)c1ccccn1` (stereo not given) gave HepG2 tox-1 inactive, RORgamma inh 1.8µM, S2 tox inconclusive, VP16 counter 2.8µM, ATXN2 expr inh 3.5µM, TGFb SMAD3 inh inconclusive, TGFb CAGA inh 21µM, HepG2 tox-2 inactive, TGFb CCL64 inh inconclusive and TGFb COP inh inactive.
For COc1ccc(NC(=S)Nc2ccc(OC)cc2OC)c(OC)c1 the results were HepG2 tox-1 inactive, RORgamma inh inconclusive, S2 tox inactive, VP16 counter inconclusive, ATXN2 expr inh inactive and TGFb SMAD3 inh inactive.
C=CCOC(=O)C(C(C)=O)C(NC(=O)OC)c1ccc(F)cc1 (stereo not given) was read as RORgamma inh inactive[10 µM] and VP16 counter inactive[10 µM].
Screening CCN(CC)C(=O)c1sc2c(c1C)c(=O)n(-c1ccccc1)c(=O)n2CC(=O)Nc1ccc(C)cc1C returned HepG2 tox-1 inactive, S2 tox inactive, ATXN2 expr inh inactive and TGFb SMAD3 inh inactive.
`O=C(c1ccc(Cl)c([N+](=O)[O-])c1)N1CCN(S(=O)(=O)c2ccc(Cl)cc2)CC1` gave HepG2 tox-1 inactive, S2 tox inactive, ATXN2 expr inh inactive, TGFb SMAD3 inh 10µM, TGFb CAGA inh 13µM, HepG2 tox-2 inactive, TGFb CCL64 inh inconclusive and TGFb COP inh inactive.
Screening COc1cc2nc(N3CCCN(C)CC3)nc(Nc3ccncc3)c2cc1OC returned HepG2 tox-1 inactive and TGFb SMAD3 inh inconclusive.
Screening Cc1cc(NC(=S)NC(=O)C2CC2)ccc1Br returned HepG2 tox-1 inactive, RORgamma inh 2.51µM, S2 tox inactive, VP16 counter 2.51µM, ATXN2 expr inh inactive, TGFb SMAD3 inh 3.98µM, TGFb CAGA inh 0.82µM, HepG2 tox-2 0.461µM, TGFb CCL64 inh inconclusive and TGFb COP inh inactive.
CN(C)c1ccc(-c2nn3c(-c4ccccc4Cl)nnc3s2)cc1 was read as HepG2 tox-1 inactive, RORgamma inh inactive, S2 tox inactive, VP16 counter inactive, ATXN2 expr inh inactive, TGFb SMAD3 inh inconclusive, TGFb CAGA inh 4.6µM, HepG2 tox-2 inactive, TGFb CCL64 inh 10µM and TGFb COP inh inactive.
For CCc1ccc(-c2nc(CS(=O)CC(=O)NCCc3ccc(C)cc3)c(C)o2)cc1 (stereo not given) the results were HepG2 tox-1 inactive and TGFb SMAD3 inh inconclusive.
`C[C@@H](O)C(N)C(=O)O` (stereo not given in full) gave RORgamma inh inactive and VP16 counter inactive.
Screening Cc1ccc(C)c(NS(=O)(=O)c2cc(C(=O)NCCC3=CCCCC3)ccc2C)c1 returned HepG2 tox-1 inactive, RORgamma inh inactive, S2 tox inconclusive, VP16 counter inactive, ATXN2 expr inh inconclusive, TGFb SMAD3 inh 20µM, TGFb CAGA inh inconclusive, HepG2 tox-2 inconclusive, TGFb CCL64 inh inconclusive and TGFb COP inh inactive.
Screening CCN(CC)C(=O)c1ccc2nc3ccccc3nc2c1 returned HepG2 tox-1 inactive, RORgamma inh inactive, S2 tox inactive, VP16 counter inactive, ATXN2 expr inh inactive, TGFb SMAD3 inh 10µM, TGFb CAGA inh inconclusive, HepG2 tox-2 11.6µM, TGFb CCL64 inh inactive and TGFb COP inh inactive.
`Cc1cc(C)cc(NC(=O)c2cccc(C(=O)Nc3cc(C)cc(C)c3)c2)c1` gave HepG2 tox-1 inactive, S2 tox inactive, ATXN2 expr inh inactive and TGFb SMAD3 inh inactive.
Cc1ccc(C)c2c1c1ccccc1n2C was read as HepG2 tox-1 inactive, RORgamma inh inactive, S2 tox inactive, VP16 counter inactive, ATXN2 expr inh inactive and TGFb SMAD3 inh inactive.
